Structures are written as SMILES. Several values for one entry are separate records, joined by “and”; a condition that tells them apart may be missing. Equal entries are not always repeated. Compounds without any hit were thinned out: in the full panel of roughly 83,000, 20% have a hit.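 Interpretation: 100, growth as untreated; towards 0, rising growth inhibition; 0, no net growth; 0 to -100, cell death. Compounds scoring below 10 were considered active.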 Activity calls are given as the source filed them.

The subject of this assay is MDA-MB-468 breast. In words: NCI-60 one-dose screen, 48 h (100 = growth as untreated, 0 = no growth, -100 = all killed). The following applies: 10 µM unless noted.
Regarding `COc1cc2c(c(OC)c1OC)CCC(c1cccc(NC(=O)c3ccc(Br)cc3)c1)O2` (centres undefined), the growth was 35.8% (inactive).

For the molecule `Cc1cc(C(=O)c2ccc(Cl)cc2)ccc1O`, the growth is 96.1% (inactive).

Consider `O=C1CN(Cc2ccc(C(=O)NO)cc2)C(=O)[C@@H](Cc2ccccc2)N1`, for which the growth is 109% (inactive).

On to `FC(F)(F)c1ccc2c(c1)Sc1ccccc1N2`, for which the growth is 102% (inactive).

For the molecule `COC1=CC(=O)OC(c2ccc(OC)cc2)C1` (centres undefined), the growth is 112% (inactive).

On to `CN(C)CC(=O)Nc1ccc(Cn2nnc3c2C(=O)c2nnn(Cc4ccc(NC(=O)CN(C)C)cc4)c2C3=O)cc1`, for which the growth was -79% (active).

For the molecule `CC[C@H](Nc1ncnc(N)c1C(N)=O)c1nc2cccc(NCc3ccc(C(=O)NO)cc3)c2c(=O)n1-c1ccccc1`, the growth is 32.2% (inactive).

As for `N#CC1=C(N)n2nc(-c3ccncc3)nc2NC1c1cccc2ccccc12` (centres undefined), the growth is 76.1% (inactive).

For `CCN(CC)CCOC(=O)N1c2ccccc2Sc2ccccc21`, the growth was 96.3% (inactive).

Take `COc1ccc(C2[C@@H](Cl)C(=O)N2c2cc(OC)c(OC)c(OC)c2)cc1Cl` (some centres undefined): the growth is 2.32% (active).

On to `COc1ccc2nc3ccccc3c(NCc3ccc(Cl)cc3)c2c1`, for which the growth is -30.6% (active).

For `Cc1nn2c(-c3nc4cc(Cl)c(Cl)cc4[nH]3)c(-c3ccc(F)cc3)nc2s1`, the growth was 8.3% (active).

For `O=C1c2ccccc2C23C(=C(c4cncnc4)c4ccccc42)CCCN13` (centres undefined), the growth was 93.3% (inactive).

For `CCC(=O)Oc1ccc(OC)cc1`, the growth is 106% (inactive).

Regarding `Cc1cc(C)c(-c2c(C)cc(C)cc2CBr)c(CBr)c1`, the growth was 45.1% (inactive).

As for `Cc1cc(C2=NNC(=O)Cc3cc4c(cc32)OCCO4)cc(C)c1N`, the growth is 9.52% (active).

As for `CCOC(=O)C1=C(C)NC(SCc2nnc(-c3ccc(Cl)cc3)o2)=NC1c1ccc(Cl)cc1Cl` (centres undefined), the growth is 88.4% (inactive).

As for `O=C1C=C(Nc2ccc([N+](=O)[O-])cc2)c2ccccc2C1=O`, the growth was 41.1% (inactive).

As for `COc1cccc2c1O/C(=C\c1c([N+](=O)[O-])ncn1C)C2=O`, the growth is 101% (inactive).

On to `COc1ccc2c(Cl)cc(NC(=O)Nc3c(C)cccc3C)nc2c1`, for which the growth was 79.2% (inactive).

Consider `COc1ccc(C2CC(c3cccc(OCCCCOc4cccc(C5=NOC(c6ccc(OC)cc6)C5)c4)c3)=NO2)cc1` (centres undefined), for which the growth is 112% (inactive).

As to `CC(C)n1c(NCCc2ccc(O)c(O)c2)nc2c1c(=O)n(C)c(=O)n2C`, the growth was 73.8% (inactive).

Consider `CC1=C(C(=O)c2ccccc2)C(c2ccc3c(c2)OCO3)NC(=S)N1` (centres undefined), for which the growth was 54.3% (inactive).

On to `CS(=O)(=O)Nc1cc(-c2ccc3ncc(C#N)c(Nc4cccc(Cl)c4F)c3c2)cnc1Cl`, for which the growth was -45.3% (active).

For the molecule `CN(C)CCCNc1c2ccc(Cl)cc2nc2c1oc1ccc(Cl)cc12`, the growth was 36.4% (inactive).

As for `O=C1/C(=C/c2ccccc2[N+](=O)[O-])Oc2ccc(O)cc21`, the growth was 20.3% (inactive).

With `N#Cc1c(-c2ccccc2)nc(SCC2CO2)nc1N1CCOCC1` (centres undefined), the growth was 55.9% (inactive).

`Clc1ccc(/C=N\N=C\c2ccc(Cl)c(Cl)c2)cc1Cl`: the growth was 78.5% (inactive).

For `O=C1/C(=C/c2ccccc2Br)COc2ccc(O)cc21`, the growth is 69.1% (inactive).

As to `COc1ccc(-c2nc3sc4c(c3c(=O)[nH]2)CCCCCC4)cc1`, the growth is 98.5% (inactive).

Consider `CCCN(CCC)CCC(O)c1cc2c(c3ccccc13)CCCC2` (centres undefined), for which the growth was 72.2% (inactive).

On to `COc1cc(NCC(=O)Nc2cc(Nc3ccc(C)cc3)ncn2)c(Cl)c(OC)c1Cl`, for which the growth is 105% (inactive).

With `Nc1nc(Nc2ccccc2)c2ncn(Cc3cc4c(cc3Br)OCO4)c2n1`, the growth was 14.7% (inactive).

As for `CN(Cc1ccc(C(F)(F)F)cc1)CC(O)C(=O)Nc1ccc(Cl)cc1` (centres undefined), the growth was -30.5% (active).

Take `Cc1ccccc1CNc1ccc(N2CCOCC2)cc1`: the growth is 97.8% (inactive).

With `COC1=CC(c2ccc[nH]2)=N/C1=C\c1[nH]c(C)c(C(=O)CCCCC(=O)NC(C)(C)C)c1C`, the growth is 33.9% (inactive).

`COc1ccc2c(c1)[nH]c(=O)c1c3cccc(F)c3cn21`: the growth was 51.8% (inactive).

On to `COc1ccc(CCn2cnn3c(=O)c4ccccc4nc3c2=O)cc1OC`, for which the growth was 93.5% (inactive) and 94.3% (inactive).

On to `COc1ccc(CCNC(=O)COc2cc3c(Nc4ccc(F)c(Cl)c4)ncnc3cc2OC)cc1OC`, for which the growth is -10.1% (active).

For the origin of these results see PubChem BioAssay (NCI).
